The whole screen tested about 41,000 compounds, of which about 190 (0.46%) were called active.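 The calls were made as follows: active = viability at or below the median of all test compounds minus 3 SD, in both replicates if run twice (cut at about 45% in these data); inconclusive = duplicate replicates that disagree with each other; inactive = viability above that cutoff in every replicate.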 The sample as a whole holds a higher share of actives than the screen did.
assay: SK-BR-3 proliferation inhibitors, primary screen, cell-based, human, 24 h (AID 847); conditions: SK-BR-3 viability, CellTiter-Glo ATP luminescence, at 10 µM, stronger effect = lower value;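 also: 100% = median untreated cell wells and 0% = median positive control drug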

| Compound | viability |
| --- | --- |
| O=S(=O)(c1ccccc1)N(CC(O)CN1CCCCC1)c1ccccc1 (configuration not stated) | 93% (inactive) |
| Cc1ccccc1NC(=O)c1cnn(-c2ccccc2)c1NC(=O)c1ccco1 | 117% (inactive) |
| CCc1nnc(NC(=O)CSc2nnc(COc3ccc(C#N)cc3)n2-c2ccccc2)s1 | 86% (inactive) |
| COC(=O)c1cn(-c2ccccc2)nc1-c1cccnc1 | 119% (inactive) |
| CCCCNc1nc2c(c(=O)[nH]c(=O)n2C)n1CCOc1ccccc1 | 114% (inactive) |
| NC(=O)C1CCN(C2OC(=O)c3ccccc32)CC1 (configuration not stated) | 93.2% (inactive) |
| COCCCNC(=O)COc1cc(C)c(Cl)c(C)c1 | 104% (inactive) |
| CC1(C)NC(=O)N(CCOc2cccc(Oc3ccccc3)c2)C1=O | 94.6% (inactive) |
| C=CCN1C(=O)C(O)(CC(=O)c2ccc(Cl)cc2)c2ccccc21 (configuration not stated) | 86.7% (inactive) |
| CCOC(=O)Cc1csc(NC(=O)Nc2ccccc2)n1 | 111% (inactive) |
| Cc1ccc(S(=O)(=O)NCC(=O)OCC(=O)N2CCc3ccccc32)cc1 | 75.8% (inactive) |
| CCC(=O)Nc1cccc(NC(=O)CSc2nnnn2C2CCCC2)c1 | 69% (inactive) |
| CCN(CC)P(=O)(/C(Cl)=C\Nc1c(C)n(C)n(-c2ccccc2)c1=O)N(CC)CC | 104% (inactive) |
| O=C(NCc1cccnc1)c1cn(-c2ccccc2)nc1-c1cccs1 | 74.3% (inactive) |
| Cc1nc2nc(CSc3nc4ccccc4s3)cc(=O)n2[nH]1 | 94.5% (inactive) |
| CC(C(=O)O)N1C(=O)c2cccc3cccc1c23 (configuration not stated) | 91.2% (inactive) |
| O=C(NCc1cccs1)C1CCN(S(=O)(=O)c2ccc3c(c2)OCCO3)CC1 | 95.3% (inactive) |
| Cc1ccc(S(=O)(=O)N2CCC(C(=O)N[C@@H](C)C(=O)NCCc3ccccc3)CC2)cc1 | 100% (inactive) |
| O=C1Nc2ccccc2C12Nc1ccccc1S2 (configuration not stated) | 75.9% (inactive) |
| O=C(O)c1ccc(F)c(S(=O)(=O)Nc2ccccc2)c1 | 99.6% (inactive) |
| CCOC(=O)Cc1csc(NC(=O)C(C)(C)C)n1 | 89.5% (inactive) |
| C[C@H](NC(=O)OC(C)(C)C)c1nnc(SCC(=O)Nc2ccc(Br)cc2)o1 | 91.1% (inactive) |
| Cc1ccc(C(=O)NCCNS(=O)(=O)c2ccccc2)cc1 | 104% (inactive) |
| COc1ccc(CSc2nc(N3CCOCC3)c3c(c2C#N)CC(C)(C)OC3)cc1 | 76.6% (inactive) |
| CC(C)C(NC(=O)c1cccc(S(=O)(=O)N2CCOCC2)c1)C(=O)NCCc1ccccn1 (configuration not stated) | 84.8% (inactive) |

| Compound | viability |
| --- | --- |
| Cc1nc(NCCN)c(C#N)c2c1COC(C)(C)C2 | 85.4% (inactive) |
| O=C(CCCC(=O)N(CC(=O)NC1CCCC1)Cc1ccccc1Cl)Nc1ccccn1 | 73.7% (inactive) |
| COc1ccccc1-n1nnnc1S(=O)(=O)Cc1ccc(Cl)cc1 | 95.1% (inactive) |
| CCOC(=O)Cc1csc(NC(=O)CSc2nc(C)cc(=O)[nH]2)n1 | 43.4% (active) |
| C=CCC(NCCCO)c1cccc(OC)c1OC (configuration not stated) | 107% (inactive) |
| Clc1ccc(CSc2nnc([C@@H]3CCCN3)o2)cc1 | 80.8% (inactive) |
| Cc1cc(Br)ccc1NC(=O)C1CCCO1 (configuration not stated) | 75.5% (inactive) |
| CCOC(=O)c1ccccc1NC(=O)CC1Nc2ccccc2NC1=O (configuration not stated) | 47.2% (inactive) |
| Cc1nc2cc(-c3ccc(F)cc3)nn2c(N2CCOCC2)c1C | 89.5% (inactive) |
| CCCCOc1ccc(NC(=O)CSCC(=O)OCC)cc1 | 97.7% (inactive) |
| CCOC(=O)c1sc(NC(=O)c2cc(S(=O)(=O)N3CCOCC3)ccc2C)nc1C | 88.3% (inactive) |
| CCOC(=O)[C@H]1CCC[C@@H](NS(=O)(=O)c2ccc(NC(C)=O)cc2)C1 | 73.8% (inactive) |
| CCOC(=O)C1CCCN(C(=O)c2cncc(Br)c2)C1 (configuration not stated) | 89.5% (inactive) |
| O=C(NC1CCCC1)c1ccc(Br)s1 | 90.4% (inactive) |
| CSCC[C@H](NC(=O)NCCc1ccc(F)cc1)C(=O)O | 79.6% (inactive) |
| CC(=O)Nc1ccc(S(=O)(=O)Nc2cccc(NC(=O)C(C)(C)C)c2)cc1 | 84.7% (inactive) |
| Cc1nc2nc3c(cn2n1)C(=O)CC(c1ccccc1)C3 (configuration not stated) | 109% (inactive) |
| O=C(c1cccs1)N(C(=O)c1cccs1)c1ccccn1 | 75% (inactive) |
| CCOC(=O)c1cnc(-n2nc(C)cc2C)nc1-n1nc(C)cc1C | 108% (inactive) |
| O=C(NCC1CCCO1)C(C(=O)c1ccccc1)n1cc(Cl)ccc1=O (configuration not stated) | 87.7% (inactive) |
| O=C(Cn1c(-c2ccc(Cl)cc2)noc1=O)N1CCN(c2ccccc2F)CC1 | 88.1% (inactive) |
| CCN(CC)C(=O)CSc1nnc(-c2cccc(OC)c2)o1 | 88.1% (inactive) |
| CC(C)OCCCNc1nc2c(c(=O)n(Cc3ccccc3F)c(=O)n2C)n1C | 68.2% (inactive) |
| Fc1ccc(OCc2nn3c(Cn4nnc5ccccc54)nnc3s2)cc1 | 59.8% (inactive) |
| CC(=O)N(CN1C(=O)C2CC=CCC2C1=O)c1cccc(Cl)c1 (configuration not stated) | 102% (inactive) |

| Compound | viability |
| --- | --- |
| N#Cc1c(NC(=O)CSc2nc3ccccc3c(=O)n2Cc2ccco2)sc2c1CCCC2 | 72.2% (inactive) |
| CN(C)Cc1c(C#N)c2ccccc2n1C | 99.7% (inactive) |
| CCOC(=O)c1nc(N)sc1C(=O)OCC | 82.9% (inactive) |
| CN1CCN(S(=O)(=O)c2ccc(NC(=O)c3ccco3)cc2)CC1 | 85.4% (inactive) |
| COc1ccc(S(=O)(=O)N2CCC(C(=O)N3CCOCC3)CC2)cc1OC | 101% (inactive) |
| Cc1cc(N2CCN(Cc3ccc4c(c3)OCO4)CC2)n2ncnc2n1 | 88.1% (inactive) |
| COC(=O)c1ccccc1NC(=O)CSc1ccccn1 | 81.2% (inactive) |
| CCOC(=O)N1CCN(C(=O)CN(c2ccc(C)c(C)c2)S(=O)(=O)c2ccccc2)CC1 | 124% (inactive) |
| CCOC(=O)CCc1c(C)c2ccc(OCc3nn[nH]n3)c(C)c2oc1=O | 91.2% (inactive) |
| COc1ccc(C(=O)Cn2nnc(-c3ccc(N4CCOCC4)cc3)n2)cc1OC | 88.3% (inactive) |
| CC1Cc2ccccc2N1C(=O)CSc1nnc(-c2ccc(S(=O)(=O)N3CCCCC3)cc2)o1 (configuration not stated) | 96% (inactive) |
| CCn1nc(NC(=O)c2ccco2)c2cc3ccc(C)cc3nc21 | 79.8% (inactive) |
| CCn1cc(NC(=O)Nc2ccc(OC)c(OC)c2)c(C(N)=O)n1 | 90.8% (inactive) |
| CCCC(=O)Nc1cc(OCC)c(NC(=O)NC2CCCCC2)cc1OCC | 128% (inactive) |
| Cc1ccc(NC(=O)Cn2nc(C)c3ccccc3c2=O)c(C)c1 | 112% (inactive) |
| O=C(NCCCNCc1ccccc1)c1ccc(/C=N/O)nc1 | 117% (inactive) |
| O=C(c1cccc(S(=O)(=O)N2CCOCC2)c1)N1CCOCC1 | 94.3% (inactive) |
| Cc1ccc(S(=O)(=O)NCc2nc3ccccc3c(=O)n2N)cc1 | 87.3% (inactive) |
| COc1ccc(OC)c(NC(=O)CSc2nc(N)c(-c3ccccc3)c(=O)[nH]2)c1 | 98.9% (inactive) |
| c1ccc(-c2[nH]ncc2-c2nc3ccccc3[nH]2)cc1 | 42.9% (active) |
| O=C(CSc1nnnn1C1CCCC1)Nc1ccc2c(c1)OCCO2 | 42.5% (active) |
| O=C(CSc1nnnn1-c1ccc2c(c1)CCC2)Nc1ccc2c(c1)OCCO2 | 86.1% (inactive) |
| CCN1C(=O)CS/C1=N\c1nccs1 | 96% (inactive) |
| CC(=O)c1cc(-c2ccccc2)[nH]c1N1CCCC1 | 89.9% (inactive) |
| O=C(Nc1ccccc1N1CCN(C(=O)c2ccccc2)CC1)c1ccc2c(c1)OCO2 | 68% (inactive) |

| Compound | viability |
| --- | --- |
| FC(F)(F)c1cccc(Nc2ncnc3ccccc23)c1 | 90.1% (inactive) |
| O=C(Nc1ccon1)c1sc2ccccc2c1Cl | 122% (inactive) |
| Cn1c2c(c(=O)n(C)c1=O)CN(Cc1ccco1)CN2 | 83.8% (inactive) |
| O=C1NC(c2cc3c(cc2Cl)OCO3)Oc2ccccc21 (configuration not stated) | 110% (inactive) |
| O=C(c1cccs1)N1CCN(C(=O)N2CCOCC2)CC1 | 119% (inactive) |
| CSc1nc(O)c(Cc2ccccc2)c(=O)[nH]1 | 88.2% (inactive) |
| Cc1cc(C)n2nc(C(=O)Oc3ccc4c(c3)OCO4)nc2n1 | 86.1% (inactive) |
| Cc1cc(O)ccc1-c1cnc2ccccc2n1 | 92.4% (inactive) |
| C=CCn1c(CSc2nc3ccccc3s2)nnc1SCC(=O)NCc1ccco1 | 125% (inactive) |
| COc1ccc(C2C(C#N)=C(N)Oc3n[nH]c(C)c32)cc1CN1CCN(c2ccc(F)cc2)CC1 (configuration not stated) | 67% (inactive) |
| COC(=O)COc1ccc2oc(=O)cc(C)c2c1 | 87% (inactive) |
| COc1cc(OC)cc(C(=O)NCCSCc2ccco2)c1 | 80.3% (inactive) |
| CCC(=O)Nc1ccccc1C(=O)N1CCN(Cc2ccccc2)CC1 | 90.1% (inactive) |
| Cc1ccc2cc(C#N)c(SCC(=O)NCC3CCCO3)nc2c1C (configuration not stated) | 82.7% (inactive) |
| O=C(CSc1nc(-c2ccco2)cc(C(F)(F)F)n1)N1CCc2ccccc2C1 | 113% (inactive) |
| CCOc1ccccc1NC(=O)CCc1ccc(C)o1 | 103% (inactive) |
| CN1CCN(C(=O)C2C3C=CC(C3)C2C(=O)O)CC1 (configuration not stated) | 109% (inactive) |
| CC1(C)CC(=O)C(C2=NC(C)(C)Cc3ccccc32)=C(O)C1 | 99.5% (inactive) |
| CN1CCN(CC(=O)C23CC4CC(CC(C4)C2)C3)CC1 | 122% (inactive) |
| COc1ccc(CCNC(=O)CSc2nc(C)nc3c2oc2ccccc23)cc1OC | 131% (inactive) |
| O=C(c1ccco1)N1CCN(C(=O)C2c3ccccc3Oc3ccccc32)CC1 | 99.4% (inactive) |
| CCS(=O)(=O)NCCc1ccc(OC)c(OC)c1 | 85.1% (inactive) |

Reference: PubChem BioAssay AID847 (SRMLSC, 2007)
